Assay outcomes as filed in PubChem BioAssay.
Rows were chosen to be rich in hits. Some 2.9% of all compounds tested hit in one or more screens of this group.
D3 antag – D3 dopamine receptor (human) antagonism. actives 2.5% (n = 360,000). AID 652054. max response, negative = inhibition, %. D3R cells, DiscoveRx beta-arrestin luminescence, antagonist mode; stronger effect = lower value; in the data active means max response below about -50%; inconclusive means no clear call, values can overlap the other calls; further: on the % scale 0 is the no-effect control and ±100 the full control effect
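Cells plated overnight at 1500 cells/well, then exposed to library compounds with dopamine controls for 90 minutes at 37 degrees C. DiscoveRx reagent added for 30–60 minutes at room temperature; luminescence read, quantitative HTS format.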
D3 ag – activates the human D3 dopamine receptor; P35462; D3R DiscoveRx beta-arrestin cells, luminescence, 90 min; actives 0.58% (n = 410,000); max activation, %; in the data active means max activation above about 30%; further: 0% is about no effect
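Agonist mode: compounds and dopamine controls were applied to plated cells for 90 min at 37 degrees C after an overnight attachment at 1500 cells/well. Luminescent read-out followed 30 - 60 minutes at room temperature with DiscoveRx detection reagent.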
TRPML1 agonist – activates the human TRPML1 channel. Q9GZU1. TRPML1-expressing cells, Ca2+ dye fluorescence, FDSS. activation, % (test concentration not listed). actives 0.12% (n = 410,000). AID 624414; in the data active means activation above about 50%; inconclusive means mostly about 30% to 49%; further: 0% is about no effect
Target sequence (Q9GZU1 whole entry, looked up): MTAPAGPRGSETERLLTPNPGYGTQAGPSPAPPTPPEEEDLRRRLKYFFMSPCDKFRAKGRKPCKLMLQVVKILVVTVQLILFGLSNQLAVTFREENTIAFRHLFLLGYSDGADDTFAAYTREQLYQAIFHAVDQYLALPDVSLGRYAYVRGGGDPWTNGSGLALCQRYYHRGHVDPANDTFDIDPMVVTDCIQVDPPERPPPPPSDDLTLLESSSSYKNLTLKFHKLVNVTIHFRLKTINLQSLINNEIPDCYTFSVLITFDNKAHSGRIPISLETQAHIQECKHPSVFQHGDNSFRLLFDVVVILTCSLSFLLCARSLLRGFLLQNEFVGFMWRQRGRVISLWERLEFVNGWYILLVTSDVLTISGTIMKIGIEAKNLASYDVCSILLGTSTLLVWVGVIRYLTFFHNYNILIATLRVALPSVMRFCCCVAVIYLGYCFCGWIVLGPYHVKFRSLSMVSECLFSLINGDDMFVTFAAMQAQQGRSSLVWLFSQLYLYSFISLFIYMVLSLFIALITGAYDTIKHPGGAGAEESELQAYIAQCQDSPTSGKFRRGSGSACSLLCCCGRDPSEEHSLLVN
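Calcium fluorescence on an FDSS kinetic reader gave the read-out. Tet-induced TRPML1-DL cells were plated overnight, dye-loaded (Ca8 with quencher, 45-90 min, room temperature, dark), then read 110 s after compound addition, and again 110 s after 4uM final 54-4 (EC80).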
TRPML1 inh – inhibitors of human TRPML1 channel | actives 0.02% (n = 390,000) | activity change, negative = inhibition, % (concentration not given with the values) | Q9GZU1 | TRPML1-inducible cells, Ca2+ dye fluorescence, FDSS; stronger effect = lower value; inhibition of EC80 agonist-evoked calcium signal; in the data active means activity change below about -50%; inconclusive means between about -30% and that limit;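 further: stimulus is agonist 54-4 at its EC80 concentration; on the % scale 0 is the no-effect control and ±100 the full control effect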
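Tet-induced TRPML1-DL cells loaded with Ca8 no-wash calcium dye were read kinetically on FDSS. Compound addition was followed by EC80 agonist 54-4 (4 uM final); inhibition was read over 110 s.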
Active calls of the source: *; ? = inconclusive; / = no result given; ! = a repeat was not active.

SMILES | D3 antag | D3 ag | TRPML1 agonist | TRPML1 inh
N#CC(c1ccccc1)c1ccc2c(C(F)(F)F)cc(C(F)(F)F)nc2n1 (configuration not stated) | -80.2* | 0.0 | 1.6 | 9.8
CCc1cc(C(=O)NNC(=S)Nc2cccc(C)c2)cs1 | -101.3* | -7.5 | 0.7 | -14.6
COc1ccc(C(=O)NC(=S)Nc2ccccc2F)cc1 | 0.0 | -8.0 | -0.2 | 22.4
O=C(c1ccc(Cl)cc1)C(CN1CCCCC1)c1ccccc1 (configuration not stated) | -72.7* | -26.1 | 3.8 | -5.2
CC1CCN(CCCCOc2ccc(C(C)(C)C)cc2)CC1 | -88.2* | -19.6 | 1.3 | -4.3
O=C(c1ccc(-c2ccccc2)cc1)C1CCCN(Cc2ccncc2)C1 (configuration not stated) | -7.5 | -9.0 | 0.1 | -8.2
CCOc1ccc2[nH]c(=O)c(CN(Cc3cccs3)Cc3nnnn3C(C)(C)CC)cc2c1 | 20.5 | 31.4* | 3.2 | 16.0
COc1ccccc1NC(=O)CSc1nnc(-c2ccccn2)o1 | 11.6 | 31.8* | -0.6 | 28.9
O=C1/C(=C\c2ccccc2)CCc2c1[nH]c1ccccc21 | 32.8 | -6.7 | 0.7 | 3.8
C=CCNC(=S)NNC(=O)c1cccn(Cc2ccc(Cl)cc2Cl)c1=O | -73.3* | -11.6 | 0.4 | 5.0
O=C(Nc1ccc(F)c(Cl)c1)Nc1c[nH]c(=O)[nH]c1=O | / | 1.3 | 3.7 | 20.9
S=c1[nH]nc(-c2ccco2)n1-c1ccccc1Cl | -29.4 | -13.3 | -0.2 | -9.6
CCOC(=O)c1c(NC(=O)CSc2cn(CCNC(=O)c3ccc(OC)c(OC)c3)c3ccccc23)sc2c1CCCC2 | / | -0.6 | -0.3 | 4.8
CCCC1CCc2c(sc(NC(=O)c3cccs3)c2C(N)=O)C1 (configuration not stated) | -93.8* | 19.8 | -0.5 | -6.0
CC(=O)NC(CC(C)C)C(=O)NC(Cc1ccccc1)C(N)=O (configuration not stated) | 9.4 | 30.4* | 0.4 | -3.4
COc1cc2nc(N3CCCCC3)nc(NC3CC3)c2cc1OC | / | / | -0.4 | /
C=Cc1ccc(Cn2c(=O)n(-c3ccc(C)cc3)c(=O)c3c2c2cc(OC)ccc2n3C)cc1 | / | 1.4 | -0.1 | 10.1
O=C1/C(=C/c2ccc(N3CCOCC3)o2)SC(=Nc2ccccc2)N1CCc1c[nH]c2ccccc12 | -69.4* | -8.7 | 8.9 | -4.9
CC(=O)[C@@]1(O)CC[C@H]2[C@@H]3C=C(Cl)C4=CC(=O)[C@@H]5C[C@@H]5[C@]4(C)[C@H]3CC[C@@]21C | / | 10.7 | / | /
C/C=C(\C)C(=O)NCCN1C2=NC[C@H](Cc3ccccc3)N2C[C@H]1Cc1ccc(O)cc1 | 3.2 | -13.7 | -0.3 | -9.0
O=C(NC1CCN(Cc2ccccc2)CC1)C12CC3CC(CC(C3)C1)C2 | -87.6* | -9.3 | 4.1 | -11.7
O=C(CN1CCCCC1)NC(=O)NC1CCCC1 | 0.7 | -3.7 | 0.2 | 8.1
O=C(NC1CCCC1)C(c1ccc(Cl)cc1)N1CCOCC1 (configuration not stated) | 9.1 | 0.5 | -1.1 | -8.2
CC(=O)c1ccc(OCC(O)CN2CCN(Cc3ccc4c(c3)OCO4)CC2)cc1 (configuration not stated) | -50.9*! | -11.5 | -0.2 | 5.1
CC(C)CNC(=S)NNC(=O)c1csc2c1CCCC2 | -57.1* | -16.6 | 0.3 | 5.7
SMILES | D3 antag | D3 ag | TRPML1 agonist | TRPML1 inh
CC(CN1CCCC1)OC(=O)c1ccc(Br)cc1 (configuration not stated) | -67.3* | -19.6 | 1.2 | 13.6
c1ccc(-c2ccc(-c3nc(-c4ccncc4)no3)cc2)cc1 | 37.6 | 45.1* | -0.4 | -10.2
NC(=O)c1ccc(NCCc2cccs2)cc1 | -50.2* | -8.1 | 1.9 | /
Cc1cc2oc3c(c(=O)c2cc1C)C(c1cccc(Br)c1)N(Cc1ccco1)C3=O (configuration not stated) | -15.7 | 1.9 | 2.1 | -7.4
COc1cc2oc(=O)cc(CN3CCN(C(C)=O)CC3)c2cc1Cl | -23.7 | -5.6 | -0.3 | /
Cn1cc(C(=O)NCCc2ccc(Cl)cc2)c(=O)c2cc(S(=O)(=O)N3CCOCC3)ccc21 | / | -4.3 | -0.2 | 9.5
O=C1NC[C@H](Cc2ccccc2)N(CC2CCN(CCCCc3ccccc3)CC2)C1=O | -50.5* | -46.0 | -0.2 | 4.7
Cc1ccc(/C=N/NC(=O)NC2CCCCC2)o1 | 9.0 | 1.8 | 1.2 | 0.0
O=C(NCCN1CCN(c2ccccc2)CC1)Nc1ccc(Cl)cc1 | -54.7* | -23.5 | -1.2 | -2.9
CCN(c1ccccc1)S(=O)(=O)c1ccc(OC)c(NC(=O)Cc2ccccc2OC)c1 | -1.6 | -5.7 | 1.8 | 19.9
COc1cccc(C(c2sc3nc(-c4ccco4)nn3c2O)N2CCOCC2)c1 (configuration not stated) | / | 8.0 | 4.3 | -13.4
CCCNC(=O)C1CCC(Cn2c(=O)c3sccc3n(CC(=O)NCc3cccc(OC)c3OC)c2=O)CC1 (configuration not stated) | / | 3.7 | 0.1 | 8.6
CCOc1ccccc1-n1c(=S)sc2c(=O)n(-c3ccc(C)cc3)c(=S)[nH]c21 | 0.3 | 5.6 | 66.3* | ?
Cc1ccc(Cn2c(SCC(=O)NCc3ccccc3Cl)nc3ccsc3c2=O)cc1 | / | -18.2 | 1.9 | -8.9
C[C@H](CCCC/C=C/C(=O)O)O[C@@H]1O[C@@H](C)[C@H](O)C[C@H]1O | 3.2 | 43.6* | -0.3 | -3.0
COc1ccc2c(CNCCc3ccccc3)c(C(=O)O)n(Cc3cccc(F)c3)c2c1 | / | -20.8 | -0.8 | 3.6
O=P(O)(O)OC(Cn1cncn1)(Cn1cncn1)c1ccc(F)cc1F | / | 6.2 | / | /
COc1ccc(C(=O)C[n+]2ccc(Cl)c3ccc(Cl)cc32)cc1 | / | / | -0.4 | /
Cc1ccc(N2CCN(CCCCN3C(=O)C4CCCN4C3=O)CC2)cc1 (configuration not stated) | -78.0* | -17.5 | -0.5 | -4.6
CCC(CO)Oc1cc(NC(=O)c2ccc(OC)cc2)c2ncn(C(C)C)c2c1 (configuration not stated) | -19.5 | -18.0 | 0.0 | -57.4*
Nc1nc(SCc2ccc(Cl)cc2Cl)nc2nc3c(cc12)CCCC3 | -56.5* | -9.0 | 1.0 | 18.8
N#Cc1nc(-c2ccccc2)oc1NCCN1CCCCC1 | -72.3* | -0.4 | 0.2 | -0.6
OC(COc1cccc2ccccc12)CN1CCN(c2ccccc2)CC1 (configuration not stated) | -54.4* | 34.9* | -0.4 | 9.2
O=S(=O)(Nc1cccc2cccnc12)c1ccc(S(=O)(=O)N2CCCC2)cc1 | -72.4* | -42.4 | 66.0* | -2.8
N#C/C(=C/c1ccc(N2CCOCC2)o1)c1ccc(Cl)cc1 | -104.9* | -17.5 | 12.7 | 8.8
CCCOc1ccc(C(=O)NNC(=S)NC(=O)c2cc(-c3ccc(Cl)cc3)nc3ccccc23)cc1 | -50.3* | -8.5 | 3.9 | -24.1
Brc1ccc(CN2CCN(c3ccccn3)CC2)s1 | -8.5 | 67.6* | 1.0 | 5.8
CC1=C(C(=O)Nc2cc(Cl)ccc2C)C2(CCCCC2)OC1=O | / | -3.4 | 0.1 | 30.8
